These results are taken from PubChem BioAssay (EPA / NIEHS).

The term AC50 denotes the concentration at which the activity in the assay is half-maximal.

Activity calls are given as the source filed them. Rule for the calls: active = hit-call score of the fitted dose curve at least 0.9, where 1 is the maximum; inactive = score below 0.9.

Read-out in the experiment: CD69, CD69 (gene 969)
Put plainly: BSK_SAg_CD69: BioMAP Diversity Plus: SAg Assay for CD69 Biomarker Activity (AID 2283089). The settings on record: primary human HUVEC with PBMC; actives raise or lower the signal. On the procedure:
BSK_SAg is a cell-based, multiplexed-readout assay that uses umbilical vein endothelium and peripheral blood mononuclear cells, a human vascular primary cell co-culture, with measurements taken at 24 hours after chemical dosing in a 96-well plate.BSK_SAg_CD69 is one of 10 assay component(s) measured or calculated from the BSK_SAg assay. It is designed to make measurements of enzyme-linked immunosorbent assay, a form of binding reporter, as detected with fluorescence intensity signals by Enzyme-linked immunosorbent assay technology.Data from the assay component BSK_SAg_CD69 was analyzed into 1 assay endpoint. This assay endpoint, BSK_SAg_CD69, was analyzed with bidirectional fitting relative to DMSO as the negative control and baseline of activity. Using a type of binding reporter, gain or loss-of-signal activity can be used to understand changes in the signaling as they relate to the gene CD69. Furthermore, this assay endpoint can be referred to as a primary readout, because this assay has produced multiple assay endpoints where this one serves a signaling function. To generalize the intended target to other relatable targets, this assay endpoint is annotated to the cytokine intended target family, where the subfamily is inflammatory factor.
The levels of cell surface (or secreted, indicated by the prefix "s") biomarker endpoints were measured by ELISA. Overt cytotoxicity to cells in confluent adherent cultures (all systems other than the BT system) was assessed by measuring total protein levels using sulforhodamine B (SRB) staining in parallel cultures at the time of biomarker measurements, indicated as SRB endpoints. For proliferation assays for adherent cell types, individual cell types are cultured at sub-confluence and relative cell numbers quantified by SRB staining at time points optimized for each system (48 h: 3C and CASM3C systems; 72 h: BT and HDF3CGF systems; 96 h: SAg system). SRB was performed by staining cells with 0.1% SRB after fixation with 10% TCA and reading wells at 560 nm.Viability and proliferation of PBMC (T cells) was quantified by Alamar Blue reduction for the SAg and BT systems. For PBMC viability (referred to as PBMC Cytotoxicity within the assay endpoint names), cells were plated (75,000/well in a 96-well plate) and then chemical samples added for 1 h before addition of activators, SEB and TSST-1 (20 ng/mL final concentration each). Cells were incubated for 90 h. Then, Alamar Blue (20 uL/well) (Invitrogen, Cat DAL1100) was added for 6 h, and the plates were read with a fluorescence microplate reader at 546/580 nm (excitation/emission). For PBMC proliferation, cells were plated and activated as above but incubated for only 16 h prior to addition of Alamar Blue. Plates were read after 6 h.
On to `CCCCOC(=O)[C@@H](C)Oc1ccc(Oc2ccc(C(F)(F)F)cn2)cc1`, for which the outcome was inactive.

In the case of `CC(C)(C)[C@@H](O)[C@@H](Cc1ccc(Cl)cc1)n1cncn1`, the outcome was inactive.

`O=C(c1ccc(O)cc1O)c1ccc(O)cc1O`: the result was inactive.

For the compound `COCCO`, the result was inactive.

As to `CCCOC(=O)c1ccc(C(=O)OCCC)nc1`, the outcome was inactive.

`O=C(Nc1ccc([N+](=O)[O-])cc1Cl)c1cc(Cl)ccc1O`: the concentration at half-maximal activity (AC50) is 0.335 µM (active).

Regarding `CCOC(=O)C(C)Oc1ccc(Oc2cnc3cc(Cl)ccc3n2)cc1` (stereo not given), the result was inactive.

With `CCN(Cc1c(F)cccc1Cl)c1c([N+](=O)[O-])cc(C(F)(F)F)cc1[N+](=O)[O-]`, the result was inactive.

Take `C#C[C@]1(O)CC[C@H]2[C@@H]3CCC4=CC(=O)CC[C@@H]4[C@H]3CC[C@@]21CC`: the result was inactive.

Turning to `C=CCOC(Cn1ccnc1)c1ccc(Cl)cc1Cl` (stereo not given), the result was inactive.

With `c1ccc2[nH]c(-c3cscn3)nc2c1`, the result was inactive.

Take `CCCN(CCC)c1c([N+](=O)[O-])cc(C(F)(F)F)c(N)c1[N+](=O)[O-]`: the result was inactive.

For the compound `OB(O)O`, the result was inactive.

As to `O=C(c1ccccc1)C1CCCCC1`, the outcome was inactive.

Take `COc1nc(C)nc(NC(=O)NS(=O)(=O)c2ccccc2OCCCl)n1`: the outcome was inactive.

As to `CC(C)CCCCCCc1ccc(O)cc1`, the half-maximal activity concentration (AC50) is 10.7 µM (active).

With `N[C@@H](Cc1cc(I)c(Oc2ccc(O)c(I)c2)c(I)c1)C(=O)O`, the outcome was inactive.

On to `COC(=O)c1ccccc1S(=O)(=O)NC(=O)Nc1nc(OC(F)F)cc(OC(F)F)n1`, for which the outcome was inactive.

`COC(=O)c1ccc(CNS(C)(=O)=O)cc1S(=O)(=O)NC(=O)Nc1nc(OC)cc(OC)n1`: the outcome was inactive.

Consider `CCCCOC(=O)C(C)Oc1ccc(Oc2ccc(C(F)(F)F)cn2)cc1` (stereo not given), for which the outcome was inactive.

For `CCCCC(CC)CN1C(=O)C2C3C=CC(C3)C2C1=O` (stereo not given), the AC50 is 20 µM (active).

For the compound `CC(=O)S[C@@H]1CC2=CC(=O)CC[C@]2(C)[C@H]2CC[C@@]3(C)[C@@H](CC[C@@]34CCC(=O)O4)[C@H]12`, the half-maximal activity concentration (AC50) was 13.9 µM (active).

In the case of `CCCCC(CC)COC(=O)c1ccccc1C(=O)O` (stereo not given), the result was inactive.

Turning to `CCSC(=O)N(CC(C)C)CC(C)C`, the result was inactive.

Consider `Cc1nn(C)c(Oc2ccccc2)c1C=NOCc1ccc(C(=O)OC(C)(C)C)cc1`, for which the concentration at half-maximal activity (AC50) is 4.1 µM (active).

In the case of `COC(=O)c1c(Cl)nn(C)c1S(=O)(=O)NC(=O)Nc1nc(OC)cc(OC)n1`, the outcome was inactive.

On to `CCCCCOC(=O)COc1cc(N2C(=O)C3=C(CCCC3)C2=O)c(F)cc1Cl`, for which the result was inactive.

Turning to `CCC(O)=C1C(=O)CC(C(=O)O)CC1=O` (stereo not given), the result was inactive.

`CCC(C)OC(=O)N1CCCCC1CCO` (stereo not given): the result was inactive.

Regarding `CCN(CC)C(=O)c1cccc(C)c1`, the outcome was inactive.

Turning to `COC(=O)CSc1cc(N=c2sc(=O)n3n2CCCC3)c(F)cc1Cl`, the result was inactive.

For `CN(C)C(=O)Nc1ccc(Cl)c(Cl)c1`, the outcome was inactive.

`CCOC(=O)C(C)Oc1ccc(Oc2nc3ccc(Cl)cc3o2)cc1` (stereo not given): the outcome was inactive.

Turning to `CCCOC(=O)NCCCN(C)C`, the result was inactive.

For the compound `S=C([S-])NCCNC(=S)[S-].[Mn+2]`, the result was inactive.

For the compound `COC(=O)c1ccccc1C(=O)O`, the result was inactive.

For `COC(=O)c1ccc(I)cc1S(=O)(=O)NC(=O)Nc1nc(C)nc(OC)n1`, the result was inactive.

Consider `CCNc1nc(N)nc(Cl)n1`, for which the result was inactive.

For `CCOC(=O)[C@H](C)Oc1ccc(Oc2nc3ccc(Cl)cc3o2)cc1`, the result was inactive.

Take `c1ccc(Nc2ccccc2)cc1`: the result was inactive.
